# HT1080-NT tox: kills 2HG-producing HT-1080-NT fibrosarcoma cells | HT-1080-NT fibrosarcoma viability, CellTiter-Glo ATP luminescence, 48 h | Potency, µM (highest dose often 46.1 µM), most hits filed as cytotoxic | 360,000 tested, 1.6% active;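 also: NT is the 2HG producing partner of a matched IDH1 knockdown line; nearly all actives have a fitted effect of over 55% in size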
#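 750 cells/well, RPMI + 5% FBS; 2 h settle, compound pin-transfer, 48 h at 37 degrees C. CellTiter-Glo 10 min RT, luminescence. Normalized to DMSO and media-only wells.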
# ELG1 DNA repair: ELG1-dependent DNA repair inhibition; HEK293T ELG1-luciferase reporter, luminescence, 16 h; DNA damage induced by 5-fluorouridine; Potency, µM (series often up to 46.1 µM), most hits filed as inhibitors; 330,000 tested, 2.3% active; also: nearly all actives have a fitted effect of over 55% in size
#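 Cells (2,000 per well) received 5-fluorouridine plus test compound or DMSO and were incubated 16 hr at 37 °C, 5% CO2. Luciferase activity was read by luminescence 30 min after ONE-Glo addition; signal suppression marked inhibition of damage-induced ELG1 function.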
# HT1080 IDH1KD tx: kills HT-1080 cells with IDH1 knockdown | HT-1080 IDH1 knockdown viability, ATP luminescence, 48 h | Potency, µM (highest dose often 46.1 µM), usual class: cytotoxic | 360,000 tested, 2% active | AID 686971
#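 Luminescent ATP read-out (CellTiter-Glo, 10 min at room temperature) after 48 h compound exposure at 37 °C gave viability of IDH1-knockdown HT-1080 cells. Activity was normalised to DMSO and cell-free wells, then fitted as concentration-response curves.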
# IL-1B inflam inh: inhibitors of inflammasome signaling (IL-1 beta secretion) | THP-1 LPS/ATP IL-1B secretion, AlphaLISA, 16 h; hits give low values | activity change, % at 57.5 µM | 360,000 tested, 4.7% active; in the data active = activity change below about -50%; inconclusive = mostly about -30% to -49%
#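 Secreted IL-1B measured by AlphaLISA bead assay after 16 h compound exposure of THP-1 cells; compounds (final up to 57.5 uM) added 1 h before LPS (250 ng/mL) and ATP (1.25 mM) stimulation; lower signal means less secretion.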
# DT40 TDP1 no CPT: qHTS for Inhibitors of human tyrosyl-DNA phosphodiesterase 1 (TDP1): qHTS in cells in absence of CPT. DT40 Tdp1-/- hTDP1 cells, no CPT, ATP luminescence, 48 h. Potency, µM (series often up to 46.2 µM), usual class: inhibitors. 420,000 tested, 15% active. AID 686978, 2013; also: nearly all actives have a fitted effect of over 55% in size
#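 DT40 Tdp1-/-;hTDP1 cells, no CPT (DMSO vehicle only), 400 cells/well; compounds pin-transferred; ≥48 hr, 37 °C; CellTiter-Glo 30 min RT dark, luminescence read.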
# DT40 TDP1 CPT: DT40-hTDP1 cell growth loss with CPT; chicken DT40 Tdp1-/-;hTDP1 cells + 20 nM CPT, ATP luminescence, 48 h; Potency, µM (titrated, usually from 46.2 µM), actives largely listed as inhibitors; 420,000 tested, 12% active; also: nearly all actives have a fitted effect of over 55% in size
#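 Chicken DT40 Tdp1-/- cells complemented with human TDP1, 400 cells/well, exposed to compounds plus 20 nM camptothecin for at least 48 h at 37 C; viability read as ATP content by CellTiter-Glo luminescence.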
# A number is an active result; 0 = inactive; ? = inconclusive; - = no result shown; [ ] = another dose, or the depositor's remark. Sampled rows, rich in hits. Any-hit rate of the full collection: about 19%. Unless noted, calls follow the shape of the dose curve; as a rule, active = well fitted curve in the direction sought with a large enough effect; inconclusive = small, poorly fitted or top-dose-only effect, or another doubt; inactive = no such curve, though single readings can be large; an effect the other way counts as inactive or inconclusive.
SMILES,HT1080-NT tox,ELG1 DNA repair,HT1080 IDH1KD tx,IL-1B inflam inh,DT40 TDP1 no CPT,DT40 TDP1 CPT
COC(=O)c1ccc(S(=O)(=O)N2CCc3ccccc32)cc1,?,?,9.2µM,0,?,0
O=C(NCc1cccnc1)c1nn2cccnc2c1Cl,0,0,0,0,0,0
COc1ccc(N2CCN(C(=O)C3CCN(S(=O)(=O)c4ccccc4)CC3)CC2)cc1,0,0,0,0,?,0
COc1ccc(NC(=O)c2ccc3[nH]c(C)cc(=O)c3c2)cc1,-,-,-,-,0,0
COc1cc(CN2CCc3ccccc3C2)ccc1O,?,?,?,-90,0.46µM,0.92µM
CNC(=O)CSc1nc2nn(-c3ccccc3)c(=O)c-2c2n1CCCCC2,0[9.24 µM],?,0,0,0,0
COc1cccc(-n2c(-c3ccccc3F)nc3c(cnn3-c3ccc(C)cc3)c2=O)c1,-,-,-,-,12µM,16µM
O=C(Nc1nnc(C2CC2)s1)C1COc2ccccc2O1 (stereo not given),0,?,0,0,0,0
COc1cccc(C(=O)COc2ccc3c(C)cc(=O)oc3c2)c1,0,0,?,0,2.3µM,3.3µM
CCOC(=O)c1ccc(S(=O)(=O)Nc2cc(C(=O)O)ccc2Cl)cc1,0,0,0,0,0,0
Cc1noc(C)c1CSc1nc2sc3c(c2c(=O)n1C)CCCC3,0,23.1µM,0,0,?,11.6µM
CC1=C(C(=O)Nc2ccccc2)C(c2ccncc2)C(C#N)=C(SCC(=O)NC2CC2)N1 (stereo not given),0,0,0,0,0,0
COC(=O)COc1ccc(-c2ccccc2)cc1C=O,0,0,0,0,23µM,?
CCSc1ncc(/C=N/Nc2ccccc2)n1C,0,?,0,0,16.4µM,23.1µM
COC(=O)c1ccc(-n2nnc(-c3nsc(NC(=O)c4ccc(Cl)cc4)n3)c2C)cc1,-,-,-,-,0,0
COCCn1cnc2c1c(=O)n(CC(=O)NC(=O)NC(C)(C)C)c(=O)n2Cc1ccccc1,0,0,0,0,0,0
CCc1cccc(NC(=O)CCn2nc(C)cc2C)c1,-,-,-,-,0,0
Cc1ccc(S(=O)(=O)CCC(=O)OCC(=O)NC(C)c2ccccc2)cc1 (stereo not given),0,0,0,0,0,0
Cc1ccc(S(=O)(=O)C2(C(=O)N3CCN(c4cc(C)ccc4C)CC3)CC2)cc1,0,26µM,0,0,?,?
CCOc1ccc(NC(=O)Cn2c(=O)n(-c3cccc(OC)c3)c(=O)c3c4c(sc32)CCCC4)cc1,-,-,-,-,0,?
O=C(NCc1ccncc1)Nc1ccc(Cc2ccc(NC(=O)NCc3ccncc3)cc2)cc1,0,-,0,?,10µM,?
CN(C(=S)NC(=O)C1CC1)c1ccc(O)cc1,0,0,0,0,?,?
O=C(Nc1ccc(S(=O)(=O)N2CCCC2)cc1)c1c(F)cccc1F,0,0,0,0,0,0
Cc1ccc2cc(CN(CCc3ccccc3)C(=S)NCCCN(C)C)c(=O)[nH]c2c1,26µM,?,?,?,26µM,?
COc1ccc(CCN2C(=O)C(Oc3ccccc3C)C2c2ccc3c(c2)OCO3)cc1OC (stereo not given),0,?,0,?,16µM,13µM
SMILES,HT1080-NT tox,ELG1 DNA repair,HT1080 IDH1KD tx,IL-1B inflam inh,DT40 TDP1 no CPT,DT40 TDP1 CPT
CC1(c2ccc([N+](=O)[O-])cc2)CC(C)(C)N(C(=O)c2ccccc2)c2ccccc21 (stereo not given),-,0,-,-,-,-
Cc1nc2ccc(NC(=O)CCS(=O)(=O)c3ccc(Cl)cc3)cc2s1,0,0,0,0,15µM,12µM
CCN(CC(=O)Nc1cccc(OC)c1)c1ncnc2sc(C)c(C)c12,0,?,0,0,21µM,21µM
O=C1C=C(c2cccc3c2sc2ccccc23)C[C@@H](c2ccc(Cl)cc2)C1,0,0,0,0,?,?
O=[N+]([O-])c1ccc(-c2ccc(/C=N/Nc3nc(NCc4ccccc4)nc(N4CCOCC4)n3)o2)cc1,18.4µM,?,16.4µM,-91.5,16.4µM,9.2µM
NC(=O)c1ccccc1NC(=O)Cn1nc(Cc2cccnc2)c2ccccc2c1=O,-,-,-,-,?,0
CCc1nc2c(OCc3ccc(C(=O)OC)cc3)cccn2c1N(C)C(=O)c1ccc(OC)cc1,0,-,0,0,?,?
O=C(CCNS(=O)(=O)c1cccs1)NC1CCN(Cc2ccccc2)CC1,0,0,0,0,0,0
COc1cc(-c2nc(-c3ccc4c(c3)-c3ccccc3S4(=O)=O)c(-c3ccccc3)[nH]2)cc(OC)c1O,0,4.61µM,0,?,16.4µM,6.51µM
CC(=O)c1cc(F)c(N2CCOCC2)cc1C,0,0,0,0,0,0
COc1ccc(C2=NCCc3cc(OC)c(OC)cc32)cc1,0,0,0,0,20.6µM,?
O=C(CCN1CCN(Cc2ccccc2)CC1)NNC(=O)Nc1cccc([N+](=O)[O-])c1,0,0,0,0,0,0
Cc1cccc(COc2ccc(S(=O)(=O)N3CCOCC3)cc2[N+](=O)[O-])c1,0,0,0,0,0,0
CC(C)c1ccccc1NC(=O)CNCCOc1ccccc1F,0,0,0,0,0,0
CCN(C(=O)COC(=O)/C=C/c1cnc2ccccc2n1)c1ccccc1,0,0,0,0,0,0
COc1ccc(CNC(=S)Nc2ccc3nc(N4CCOCC4)cc(C)c3c2)cc1,0,?,0,0,?,21µM
Cc1ccc(NC(=O)Cc2csc(-c3ccccc3)n2)cc1F,0,?,?,-80,?,0
Cc1onc(-c2ccccc2)c1C(=O)N/N=C/c1c[nH]c2ccccc12,0,?,0,-72,?,0
CC(C)OC(=O)c1cn(-c2ccccc2)nc1-c1ccc2c(c1)OCCO2,0,23.1µM,0,?,0,0
O=C(Cn1cc[n+](CC(=O)c2ccccc2)c1)c1ccccc1,0,0,0,0,4.1µM,8.2µM
COc1ccc2[nH]c3c(c2c1)CCN1C(=O)C(CC(=O)NC(C)(C)C)C[C@H](C(=O)N(C(C)C)C(C)C)[C@@]31C (stereo not given in full),0,0,0,0,?,?
Cc1ccc([C@H]2C[C@H](O)[C@@H](n3cc(-c4ccc(F)cc4)nn3)CN2C(=O)C2CCCCC2)cc1,0,-,0,?,?,?
CCCC(=O)N1CC(=O)Nc2ccc(Br)cc2C1c1ccc(F)cc1 (stereo not given),0,0,0,0,0,?
Cc1ccc(-c2csc(NS(=O)(=O)c3cccc(F)c3)n2)o1,0,0,0,0,0,0
CCOC(=O)c1cc2c(=O)n3ccccc3nc2n(Cc2ccco2)c1=NC(=O)c1ccccc1OCC,0,?,0,0,18µM,?
Nc1nc(N)nc(COc2ccccc2)n1,0,?,0,0,0,0
CC(=O)Nc1ccc(Nc2nc(-c3cc4ccccc4oc3=O)cs2)cc1,0,?,0,0,18.4µM,8.2µM
O=C(Cn1c(NCCCO)nc2ccccc21)c1ccc(F)cc1,0,0,0,0,0,0
Nc1c(-c2ccccc2)c(CSc2nc3ccccc3[nH]2)nn1-c1ccc(Cl)cc1,0,6.51µM,0,?,?,?

# Bioassay records: PubChem BioAssay, National Center for Advancing Translational Sciences (NCATS)
